High-throughput results: PubChem, several laboratories
BoNT-F LC inh = BoNT/F light chain protease inhibitors, primary screen, biochemical, flow cytometry, MLPCN library; Botulinum neurotoxin type F light chain protease (Clostridium botulinum); Multiplex microsphere protease cleavage assay; inhibition, % at 10 µM; hit rate 0.22% among 360,000; in the data active = inhibition above about 35%, passing the limit was not always enough; inconclusive = no clear call, values can overlap the other calls
BoNT A protease = BoNT/A light chain protease inhibitors, primary screen, biochemical, flow cytometry, MLPCN library; Botulinum neurotoxin type A light chain protease (Clostridium botulinum A str. ATCC 3502); multiplex microsphere protease substrate cleavage; inhibition, % at 10 µM; hit rate 0.17% among 360,000; AID 588499, 2011
MazF activator = activators of E. coli MazEF toxin-antitoxin RNase, primary screen, biochemical, fluorescence, uHTS; Endoribonuclease toxin MazF (Escherichia coli (strain K12)), P0AE70; FAM/BHQ RNA-DNA oligo cleavage fluorescence, 5 h; activation, % at 20 µM; hit rate 0.32% among 350,000; AID 504720, 2011; in the data active = activation above about 50%
Target sequence (P0AE70 whole entry, looked up): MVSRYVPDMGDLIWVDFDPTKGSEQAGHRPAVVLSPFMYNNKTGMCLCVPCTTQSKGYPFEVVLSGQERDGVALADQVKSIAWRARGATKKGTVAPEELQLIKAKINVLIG
Autofluor counter = compound fluorescence in toxin protease inhibitor counterscreen | AID 624483 | hit rate 3.1% among 360,000 | fluorescence intensity (test concentration not listed) | compound autofluorescence counterscreen, microsphere flow cytometry; hits give high values; in the data active = fluorescence intensity above about 16000; inconclusive = no clear call, values can overlap the other calls
Anthrax LF inh2 = Bacillus anthracis LF protease inhibitors, primary screen, biochemical, multiplex microsphere, MLPCN library; Lethal factor (Bacillus anthracis), P15917; hit rate 0.12% among 360,000; multiplex microsphere protease cleavage assay; inhibition, % at 10 µM
Hits are given with their value; . = inactive; ? = inconclusive; / = not tested or not shown. An excerpt weighted towards active compounds, which were near 3.7% of everything screened. Rule as the data show it, unless noted: active = inhibition above about 30%; inconclusive = no clear call, values can overlap the other calls; inactive = below that.

SMILES | BoNT-F LC inh | BoNT A protease | MazF activator | Autofluor counter | Anthrax LF inh2
COc1ccccc1OCC(=O)NCC1CCCN(C(=O)c2cccc(C)c2)C1 (stereo unspecified) | . | . | . | . | .
CC1(C)CC(=O)C2=C(C1)N(Cc1ccccc1)C(=O)C2(NC(=O)C(C)(C)C)C(F)(F)F (stereo unspecified) | . | . | . | 24235 | .
CCC(Sc1nc(C)cc(=O)[nH]1)C(=O)Nc1nc2c(s1)CCCC2 (stereo unspecified) | . | ? | . | 22164 | .
CCCNC(=O)c1c[nH]c2ccc(S(=O)(=O)N(C)c3ccc(OCC)cc3)cc2c1=O | / | / | . | / | /
COc1cccc(/C=C/C(=O)OCC(=O)c2ccc(Br)cc2)c1 | . | . | . | . | .
OCCNc1ncnc2c1ncn2[C@H]1CN(Cc2ccc(Cl)cc2)C[C@@H](CO)O1 | . | . | / | . | .
CC1=C(C(=O)N(C(C)C)C(C)C)CC(CC(=O)NCc2ccco2)C(=O)N1CCCN1CCCC1=O (stereo unspecified) | . | . | / | . | .
Cc1ccc(S(=O)(=O)N2CCN(C(=O)N3CCOCC3)C2c2ccc(N(C)C)cc2)cc1 (stereo unspecified) | . | ? | . | 21067 | .
CCOc1ccc(-c2noc([C@@H]3O[C@H](CO)[C@@H](O)[C@H]3O)n2)cc1 | . | . | / | . | .
O=C(CSc1nc2ccccc2[nH]1)N1CCN(c2ccccc2)CC1 | . | . | . | . | .
CCN1/C(=C\C(=S)Nc2ccccc2)Sc2ccccc21 | . | 39 | . | . | .
CCCN1C(=O)/C(=C/c2c(NCCCOCC)nc3c(C)cccn3c2=O)SC1=S | . | . | 295.2 | . | .
N#CCCCn1c(-c2ccccc2)noc1=O | . | ? | . | 23665 | .
Cc1ccc(N2CC(NC(=O)N3CCN(C(=O)c4ccco4)CC3)CC2=O)cc1 (stereo unspecified) | / | / | . | / | /
CC(=NCC1CCCO1)c1c(O)n(C2CCCCC2)c(=O)[nH]c1=O (stereo unspecified) | . | . | . | . | .
C[C@H]1CN([C@@H](C)CO)C(=O)CCCn2nncc2CO[C@H]1CN(C)C(=O)Nc1cccc2ccccc12 | . | . | / | . | .
COc1cccc(C2=NOC(C(=O)N3CCOCC3)C2)c1 (stereo unspecified) | . | . | . | . | .
CC1(C(=O)NCC2CC2)CCN1C(=O)C1(c2ccccc2)CC1 (stereo unspecified) | . | . | / | . | .
NC(=O)c1nn(-c2ccc(Oc3ccccc3)cc2)c(=O)cc1O | . | . | . | . | .
Cc1c(C(=O)Nc2ccncc2)oc2c1C(=O)CC(C)(C)C2 | . | ? | . | 19786 | .
CCn1nc(C)c(/C=N/NC(=O)c2nc3nc(C)cc(C)n3n2)c1C | ? | . | . | . | 34.3
CCOC(=O)N1CCN(C(=S)NC(=O)/C=C/c2ccc(C)cc2)CC1 | . | . | . | . | .
COc1cc2c(cc1OC)CN(S(=O)(=O)c1ccccc1F)CC2 | . | . | . | . | .
CC(C)Oc1ccc(CN2CCC2(C)C(=O)Nc2cnc3ccccc3c2)cc1 (stereo unspecified) | . | . | / | . | .
CCOC(=O)CC(/C(C)=N\O)c1ccccc1 (stereo unspecified) | . | . | . | 21192 | .
SMILES | BoNT-F LC inh | BoNT A protease | MazF activator | Autofluor counter | Anthrax LF inh2
C[C@H](NC(=O)C1CCN(S(=O)(=O)c2ccccc2)CC1)C(=O)NCc1cccnc1 | . | . | . | . | .
Cc1ccc(C)c2[nH]c(=O)c(C(c3nnnn3Cc3ccccc3)N3CCc4ccccc4C3)cc12 (stereo unspecified) | . | ? | . | 22367 | .
CC(C)(C)OC(=O)NCCc1nnc(SCC(=O)Nc2ccc(Br)cc2)o1 | ? | . | . | . | .
COC(=O)c1sccc1NC(=O)c1cc(C)on1 | . | ? | . | 17750 | .
CCN1CCN(c2nc3ccccc3nc2C(C#N)S(=O)(=O)c2ccc(C)c(C)c2)CC1 (stereo unspecified) | . | . | . | 22821 | .
CCCCc1nc2cc(C(=O)N3CCCCC3CCNC(C)=O)ccc2o1 (stereo unspecified) | . | . | . | . | .
C[C@H]1CN([C@@H](C)CO)C(=O)CCCn2nncc2CO[C@@H]1CN(C)S(=O)(=O)c1cccc(F)c1 | . | . | . | . | .
O=C(CSc1nc2ccccc2c(=O)n1Cc1ccc(C(=O)NC2CC2)cc1)NCc1ccco1 | . | . | . | 19257 | .
CCSc1nc(C(F)(F)F)cc(=O)n1-c1ccccc1 | . | ? | . | 20108 | .
CCN(CC)C(=O)C1=C(C)N(Cc2ccccc2)C(=O)C(CC(=O)NCCN2CCOCC2)C1 (stereo unspecified) | . | . | . | . | .
Nc1nnc(COc2cccc(C(F)(F)F)c2)s1 | . | . | . | . | .
COc1cc(/C=C2/C(=N)N3C=CSC3=NC2=O)ccc1OCCCOc1ccccc1C | 37 | . | . | . | .
O=C(Nc1cccc2ncccc12)c1ccc(Cl)cc1 | . | . | 110.0 | . | .
CCOc1ccc(NC(=O)CSc2nnc(CCNC(=O)c3ccc(OC)cc3)n2C)cc1 | . | ? | . | 16470 | .
CC1=CC2=C(C=O)C(=O)C(C)(O)C(O)C2=CO1 (stereo unspecified) | . | . | 242.2 | . | .
OCCN(Cc1ccccc1)Cc1ccc(F)c(F)c1 | . | . | . | 20266 | .
O=C(CCc1nc2ccccc2c(=O)[nH]1)N1CCN(S(=O)(=O)c2cccc(F)c2)CC1 | . | . | . | . | .
Nn1c(SCC(=O)NCC2CCCO2)nnc1-c1ccc(OC(F)F)cc1 (stereo unspecified) | . | . | . | . | .
Cc1noc(C)c1CSc1ncnc2sc3c(c12)CCCCC3 | . | . | . | . | .
CN(C)c1ccc(NC(=O)c2sc(SCC(=O)Nc3nccs3)nc2N)cc1 | . | . | . | 23476 | .
Cc1noc(C)c1C(=O)OC(C(=O)NC1CCCC1)c1ccc(F)cc1 (stereo unspecified) | . | . | . | 22114 | .
CC(=O)N1CCN(C(=O)c2cc(S(=O)(=O)N(C)Cc3ccccc3)ccc2Cl)CC1 | / | / | . | / | /
O=[N+]([O-])c1cc(C(F)(F)F)ccc1NCCOc1ccccc1 | . | . | . | . | .
COc1ccc(C(=O)NCC(=O)N2CCC(Cc3ccccc3)CC2)cc1OC | / | / | . | / | /
Cc1cc(C)c2cc3c(N)c(C(=O)Nc4c(C)[nH]c(=O)[nH]c4=O)sc3nc2c1 | . | . | 155 | . | .
SMILES | BoNT-F LC inh | BoNT A protease | MazF activator | Autofluor counter | Anthrax LF inh2
CCCCn1nnnc1C(c1ccccc1)N1CCN(c2ccccn2)CC1 (stereo unspecified) | . | . | / | . | .
Cc1oc2cc(O)ccc2c(=O)c1N1C(=O)c2ccccc2C1=O | . | . | . | 19700 | .
Cn1ncc2cc(NC(=S)NC(=O)c3ccccc3)ccc21 | . | . | . | 17054 | .
O=C(COc1ccc(S(=O)(=O)N2CCOCC2)cc1)NCCc1ccccc1 | ? | . | . | . | .
CCCOc1ccccc1N1C(=O)CC(N2CCOCC2)C1=O (stereo unspecified) | . | . | . | 23760 | .
CCc1cc(=O)oc2cc(C)c(CN3CCCC3)c(O)c12 | . | . | . | 17050 | .
O=C(NNC(=O)C1CCCO1)c1ccc(Cl)cc1 (stereo unspecified) | 36.9 | . | . | . | .
CC(C(=O)NCC1CCCO1)N(C(=O)c1snc(C(N)=O)c1N)c1ccccc1 (stereo unspecified) | . | . | . | 23246 | .
COc1ccccc1NC(=O)c1nnn(Cc2ccccc2)c1NC(=O)C(F)(F)F | . | . | . | . | .
